# Source: the supplement of paper PMC10849652
# Targets with a hit are over-represented here; the source holds about 7,900 in all. About 0.6% of all pairs of compound and target were hits. Values without a mark were called inactive.
# What was measured:
# Assay in all cases: log2 fold change, soluble protein after heating vs DMSO (PISA); higher = thermal stabilisation; K562 cells, 10 uM, 30 min; active = over 0.2 and 3.5 SD of the protein, either way, in both replicates (recomputed)
# [1] = compound: CC1=C(C=C(C=C1)NC(=O)C2=CC(=CC=C2)C(C)(C)C#N)NC3=CC4=C(C=C3)N=CN(C4=O)C
# Summary of the method: (§1)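 K562 cells at 2×10^6 cells/mL were exposed to 10 μM compound for 30 min, then aliquots were heated for 3 min across 48°C-58°C, pooled, and extracted in PBS containing 0.5% NP-40 at 4°C. The supernatant after 21,000xg for 90 min was taken as soluble protein and measured by TMTpro 16plex LC-MS/MS with channel sums equalised. Thermal stability is reported relative to control samples, with values from duplicates. Fold changes are given on a log2 scale.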
# [2] = compound: CC1=C(C=C(C=C1)NC(=O)C2=CC(=CC=C2)N(C)C)NC(=O)C3=CC=C(C=C3)O
# Summary of the method: as §1
# [3] = compound: CC1=CC=C(C=C1)SC2=C3C=C(SC3=CN=C2)C(=O)N
# Summary of the method: as §1
# [4] = compound: CC1=NC(=CC=C1)C2=C(N=C(N2)C(C)(C)C)C3=CC4=NC=CN=C4C=C3
# Summary of the method: as §1
# Nexturastat A = compound: CCCCN(Cc1ccc(C(=O)NO)cc1)C(=O)Nc1ccccc1 [Nexturastat A]
# Summary of the method: as §1
# vemurafenib = compound: CCCS(=O)(=O)Nc1ccc(F)c(C(=O)c2c[nH]c3ncc(-c4ccc(Cl)cc4)cc23)c1F [vemurafenib]
# Summary of the method: as §1
# [5] = compound: CCCS(=O)(=O)Nc1ccc(F)c(C(=O)c2c[nH]c3ncc(Cl)cc23)c1F
# Summary of the method: as §1
# [6] = compound: CCCc1cc(C)[nH]c(=O)c1CNC(=O)c1cc(-c2ccnc(N3CCN(C)CC3)c2)cc2c1cnn2C(C)C
# Summary of the method: as §1
# givinostat = compound: CCN(CC)Cc1ccc2cc(COC(=O)Nc3ccc(C(=O)NO)cc3)ccc2c1 [givinostat]
# Summary of the method: as §1
# barasertib = compound: CCN(CCCOc1ccc2c(Nc3cc(CC(=O)Nc4cccc(F)c4)[nH]n3)ncnc2c1)CCOP(=O)(O)O [barasertib]
# Summary of the method: as §1
# Chain of UniProt Q9NZT2 (Q9NZT2 whole entry, looked up): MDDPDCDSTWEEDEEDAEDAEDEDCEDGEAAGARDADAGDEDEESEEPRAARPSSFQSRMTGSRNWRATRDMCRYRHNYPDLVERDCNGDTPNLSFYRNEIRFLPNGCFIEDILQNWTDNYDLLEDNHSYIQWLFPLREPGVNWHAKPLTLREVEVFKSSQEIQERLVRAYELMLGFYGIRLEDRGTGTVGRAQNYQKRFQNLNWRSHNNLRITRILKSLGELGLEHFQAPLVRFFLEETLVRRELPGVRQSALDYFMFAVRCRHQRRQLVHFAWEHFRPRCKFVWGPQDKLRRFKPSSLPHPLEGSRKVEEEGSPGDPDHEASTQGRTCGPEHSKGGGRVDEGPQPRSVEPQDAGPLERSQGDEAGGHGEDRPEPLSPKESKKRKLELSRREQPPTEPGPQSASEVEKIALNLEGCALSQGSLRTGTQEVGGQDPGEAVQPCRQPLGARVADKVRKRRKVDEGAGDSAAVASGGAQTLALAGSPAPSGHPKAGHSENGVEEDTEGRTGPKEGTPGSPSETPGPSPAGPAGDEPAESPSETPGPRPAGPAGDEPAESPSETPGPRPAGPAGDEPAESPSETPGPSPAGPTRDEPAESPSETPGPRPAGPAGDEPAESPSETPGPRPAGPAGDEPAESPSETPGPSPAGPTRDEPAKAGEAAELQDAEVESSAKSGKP
# Chain of UniProt P84157 (P84157 whole entry, looked up): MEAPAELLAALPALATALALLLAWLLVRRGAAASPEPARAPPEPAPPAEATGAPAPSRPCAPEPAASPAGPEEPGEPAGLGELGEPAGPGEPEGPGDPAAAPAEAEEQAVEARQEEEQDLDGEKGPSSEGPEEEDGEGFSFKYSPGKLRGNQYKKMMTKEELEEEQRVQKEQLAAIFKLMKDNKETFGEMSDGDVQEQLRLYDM
# Chain of UniProt Q99747 (Q99747 whole entry, looked up): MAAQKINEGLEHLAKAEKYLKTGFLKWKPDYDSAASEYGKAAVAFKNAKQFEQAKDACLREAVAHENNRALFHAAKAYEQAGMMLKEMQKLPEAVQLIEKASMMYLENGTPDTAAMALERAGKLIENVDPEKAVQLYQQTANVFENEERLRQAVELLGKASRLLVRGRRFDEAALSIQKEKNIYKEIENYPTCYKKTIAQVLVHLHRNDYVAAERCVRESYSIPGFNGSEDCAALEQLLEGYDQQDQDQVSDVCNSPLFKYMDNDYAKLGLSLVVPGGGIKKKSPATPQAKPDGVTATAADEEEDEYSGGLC
# Chain of UniProt Q9UH92 (Q9UH92 whole entry, looked up): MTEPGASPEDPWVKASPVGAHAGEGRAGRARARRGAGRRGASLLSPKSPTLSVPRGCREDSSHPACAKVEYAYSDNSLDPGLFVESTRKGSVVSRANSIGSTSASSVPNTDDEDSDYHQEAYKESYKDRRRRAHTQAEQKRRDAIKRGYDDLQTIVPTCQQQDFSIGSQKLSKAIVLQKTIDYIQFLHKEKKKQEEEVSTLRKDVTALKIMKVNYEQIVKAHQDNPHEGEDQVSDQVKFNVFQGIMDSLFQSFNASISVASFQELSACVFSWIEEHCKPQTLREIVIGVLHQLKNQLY
# Chain of UniProt Q12769 (Q12769 whole entry, looked up): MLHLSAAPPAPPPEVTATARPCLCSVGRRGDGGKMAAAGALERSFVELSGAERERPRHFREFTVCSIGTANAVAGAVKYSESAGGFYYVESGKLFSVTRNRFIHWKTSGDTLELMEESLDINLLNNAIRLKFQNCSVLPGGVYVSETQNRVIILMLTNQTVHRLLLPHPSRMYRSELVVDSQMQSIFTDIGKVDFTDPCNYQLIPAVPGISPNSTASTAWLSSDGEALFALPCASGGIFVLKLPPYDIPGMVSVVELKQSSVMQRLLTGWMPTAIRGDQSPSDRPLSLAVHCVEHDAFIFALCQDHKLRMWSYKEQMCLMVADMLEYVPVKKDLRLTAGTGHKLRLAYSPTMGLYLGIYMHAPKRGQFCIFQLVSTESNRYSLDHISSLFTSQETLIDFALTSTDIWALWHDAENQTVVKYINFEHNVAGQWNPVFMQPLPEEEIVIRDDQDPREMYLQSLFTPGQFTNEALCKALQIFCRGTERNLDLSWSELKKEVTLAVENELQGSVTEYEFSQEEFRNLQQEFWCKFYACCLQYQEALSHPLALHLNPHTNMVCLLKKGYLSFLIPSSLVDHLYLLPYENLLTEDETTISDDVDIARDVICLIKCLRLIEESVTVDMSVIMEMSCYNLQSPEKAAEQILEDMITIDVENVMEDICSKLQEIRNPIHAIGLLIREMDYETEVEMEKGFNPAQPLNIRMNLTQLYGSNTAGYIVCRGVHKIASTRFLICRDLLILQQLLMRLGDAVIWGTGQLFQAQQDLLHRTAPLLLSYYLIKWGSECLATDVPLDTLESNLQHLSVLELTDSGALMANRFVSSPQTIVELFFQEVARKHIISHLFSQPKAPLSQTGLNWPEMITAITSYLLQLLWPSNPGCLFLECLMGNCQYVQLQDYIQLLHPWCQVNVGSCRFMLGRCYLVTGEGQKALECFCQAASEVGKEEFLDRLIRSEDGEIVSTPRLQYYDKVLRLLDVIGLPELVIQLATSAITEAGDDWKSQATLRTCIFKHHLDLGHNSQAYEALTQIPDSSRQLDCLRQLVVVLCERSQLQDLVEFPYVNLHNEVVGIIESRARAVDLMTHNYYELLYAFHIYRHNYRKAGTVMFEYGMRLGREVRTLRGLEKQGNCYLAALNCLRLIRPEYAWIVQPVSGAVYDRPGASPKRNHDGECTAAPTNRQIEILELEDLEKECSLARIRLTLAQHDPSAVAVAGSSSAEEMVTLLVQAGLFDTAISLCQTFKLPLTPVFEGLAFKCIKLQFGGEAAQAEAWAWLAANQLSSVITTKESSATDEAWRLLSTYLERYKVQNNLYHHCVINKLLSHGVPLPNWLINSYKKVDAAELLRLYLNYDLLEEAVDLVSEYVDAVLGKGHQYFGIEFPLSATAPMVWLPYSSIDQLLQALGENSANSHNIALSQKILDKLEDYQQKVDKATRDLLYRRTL
# Chain of UniProt O00483 (O00483 whole entry, looked up): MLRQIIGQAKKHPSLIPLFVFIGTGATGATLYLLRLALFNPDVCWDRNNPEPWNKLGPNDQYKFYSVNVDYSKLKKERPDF
# Chain of UniProt Q96T76 (Q96T76 whole entry, looked up): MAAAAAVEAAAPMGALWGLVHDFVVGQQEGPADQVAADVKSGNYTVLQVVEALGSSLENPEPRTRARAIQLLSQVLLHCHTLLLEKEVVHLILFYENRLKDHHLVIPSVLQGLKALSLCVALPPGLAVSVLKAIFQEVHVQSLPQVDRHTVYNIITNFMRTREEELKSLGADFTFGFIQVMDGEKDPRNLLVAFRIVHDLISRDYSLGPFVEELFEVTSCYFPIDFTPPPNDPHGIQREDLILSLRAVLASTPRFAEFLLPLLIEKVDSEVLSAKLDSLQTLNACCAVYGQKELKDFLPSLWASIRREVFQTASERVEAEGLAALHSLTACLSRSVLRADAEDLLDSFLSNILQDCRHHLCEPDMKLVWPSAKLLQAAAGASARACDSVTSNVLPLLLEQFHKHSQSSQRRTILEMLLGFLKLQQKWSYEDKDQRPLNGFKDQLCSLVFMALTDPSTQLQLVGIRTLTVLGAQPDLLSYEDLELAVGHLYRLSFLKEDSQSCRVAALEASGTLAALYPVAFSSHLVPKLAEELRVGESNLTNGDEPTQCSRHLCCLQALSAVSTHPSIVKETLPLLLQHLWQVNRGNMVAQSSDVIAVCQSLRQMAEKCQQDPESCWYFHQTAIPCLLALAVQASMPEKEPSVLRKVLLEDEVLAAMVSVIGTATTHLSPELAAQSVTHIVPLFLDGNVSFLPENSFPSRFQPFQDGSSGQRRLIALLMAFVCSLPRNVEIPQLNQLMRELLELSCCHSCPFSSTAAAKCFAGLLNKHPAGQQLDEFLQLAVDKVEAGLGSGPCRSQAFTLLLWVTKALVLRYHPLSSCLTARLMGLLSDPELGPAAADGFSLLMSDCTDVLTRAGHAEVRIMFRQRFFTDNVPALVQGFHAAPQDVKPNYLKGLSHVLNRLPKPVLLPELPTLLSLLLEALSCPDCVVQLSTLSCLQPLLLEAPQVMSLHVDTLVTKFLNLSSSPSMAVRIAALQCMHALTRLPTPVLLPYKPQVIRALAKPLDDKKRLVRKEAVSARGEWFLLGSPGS
# Chain of UniProt Q16621 (Q16621 whole entry, looked up): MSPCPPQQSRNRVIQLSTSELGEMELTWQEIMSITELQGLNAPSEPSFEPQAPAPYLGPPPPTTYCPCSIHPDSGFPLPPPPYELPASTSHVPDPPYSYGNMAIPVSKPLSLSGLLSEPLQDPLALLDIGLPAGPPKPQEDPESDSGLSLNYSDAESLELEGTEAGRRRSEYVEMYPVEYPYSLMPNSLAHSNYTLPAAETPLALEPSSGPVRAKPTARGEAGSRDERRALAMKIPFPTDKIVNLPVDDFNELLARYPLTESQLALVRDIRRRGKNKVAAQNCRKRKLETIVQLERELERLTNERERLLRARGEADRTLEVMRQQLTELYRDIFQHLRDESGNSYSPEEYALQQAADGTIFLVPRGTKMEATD
# Chain of UniProt P17568 (P17568 whole entry, looked up): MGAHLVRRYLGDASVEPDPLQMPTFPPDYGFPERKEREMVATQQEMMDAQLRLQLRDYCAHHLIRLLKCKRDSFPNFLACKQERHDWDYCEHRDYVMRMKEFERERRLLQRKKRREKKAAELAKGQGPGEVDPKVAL
# Chain of UniProt P68402 (P68402 whole entry, looked up): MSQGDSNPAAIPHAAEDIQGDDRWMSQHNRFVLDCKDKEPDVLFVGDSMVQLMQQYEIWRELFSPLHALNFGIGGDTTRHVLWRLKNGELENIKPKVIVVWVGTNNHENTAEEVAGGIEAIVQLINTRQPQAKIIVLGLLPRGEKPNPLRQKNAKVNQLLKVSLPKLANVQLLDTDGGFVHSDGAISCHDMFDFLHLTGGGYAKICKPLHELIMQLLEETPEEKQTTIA
# Chain of UniProt O60361 (O60361 whole entry, looked up): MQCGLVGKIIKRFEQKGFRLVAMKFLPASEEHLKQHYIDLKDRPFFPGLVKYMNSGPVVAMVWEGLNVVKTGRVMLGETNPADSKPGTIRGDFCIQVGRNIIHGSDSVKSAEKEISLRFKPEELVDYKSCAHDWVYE
Target,log2 fold change [1],log2 fold change [2],log2 fold change [3],log2 fold change [4],log2 fold change (Nexturastat A),log2 fold change (vemurafenib),log2 fold change [5],log2 fold change [6],log2 fold change (givinostat),log2 fold change (barasertib)
NFYC (UniProt Q13952),0.005,0.011,-0.061,0.019,-0.087,-0.006,-0.001,-0.031,0.001,0.028
NME2P1 (UniProt O60361),0.06,0.017,0.065,0.004,-0.164,0.038,-0.043,-0.102,0.09,0.12
NUP160 (UniProt Q12769),0.006,0.037,0.023,0.017,-0.037,-0.01,0.083,0.002,0.018,0.062
NACC1 (UniProt Q96RE7),-0.043,-0.012,0.048,0.164,-0.036,0.154,0.064,0.025,0.208,0.115
NELFB isoform 2 (UniProt Q8WX92),-0.026,-0.062,0.035,0.05,-0.032,0.06,0.08,-0.007,0.069,0.046
NDUFA4 (UniProt O00483),0.046,-0.069,-0.003,0.049,-0.033,0.002,0.018,-0.023,-0.099,0.044
MXRA7 (UniProt P84157),-0.181,-0.015,0.038,0.011,-0.002,0.041,-0.032,-0.078,0.011,0.048
MKRN2 (UniProt Q9H000),0.147,0.059,-0.002,0.086,0.091,0.095,0.035,-0.045,0.083,-0.098
PAFAH1B2 (UniProt P68402),0.064,0.005,-0.106,-0.046,-0.157,0.083,-0.135,-0.355,0.042,0.046
NOL11 (UniProt Q9H8H0),-0.023,0.029,0.004,0.013,-0.024,-0.026,0.003,-0.016,0.015,-0.021
MRPS15 (UniProt P82914),0.04,-0.026,-0.017,-0.022,0.058,-0.037,0.062,0.023,0.027,0.004
NAPG (UniProt Q99747),0.044,-0.115,0.077,0.006,0.004,0.067,0.155,0.045,0.123,0.107
NDUFB10 (UniProt O96000),-0.093,-0.008,0.001,0.05,-0.002,-0.019,0,-0.126,-0.023,0.02
NDUFB7 (UniProt P17568),0.037,-0.006,0.063,0.027,0.023,0.018,-0.014,-0.124,-0.367 (active),-0.012
MRPS21 (UniProt P82921),0.015,-0.059,0.215,0.107,0.093,0.079,0.132,-0.018,-0.016,-0.156
NISCH (UniProt Q9Y2I1),0.009,-0.07,-0.054,-0.018,0.094,0.055,0.116,-0.077,0.032,0.075
MRPS17 (UniProt Q9Y2R5),0.055,-0.095,-0.014,0.008,0.085,0.084,0.031,0.095,-0.103,0.01
NUP107 (UniProt P57740),-0.035,0.085,0.117,0.012,0.17,0.1,0.219,-0.031,0.011,0.017
NPEPPS (UniProt P55786),0.079,-0.012,-0.004,0.018,-0.017,-0.022,0.003,0.009,-0.02,0.008
MMS19 isoform 8 (UniProt Q96T76),-0.022,-0.029,0,0.067,0.051,0.047,0.1,0.061,-0.061,0.063
NFE2 (UniProt Q16621),-0.09,0.064,0.017,0.034,0.044,-0.087,0.043,-0.009,0.087,-0.003
NSMCE4A (UniProt Q9NXX6),0,0.022,-0.035,-0.053,0.037,0.088,-0.041,-0.016,-0.072,0.196
MSL1 (UniProt Q68DK7),-0.014,0.037,-0.026,0.039,0.185,-0.02,-0.001,0.05,0.197,-0.002
MRPS22 (UniProt P82650),0.041,-0.029,0.022,-0.018,0.092,-0.024,0.037,0.049,0.032,-0.055
P4HA2 (UniProt O15460),-0.038,-0.014,0.033,-0.102,0.402,-0.093,-0.038,0.043,0.058,0.101
NDUFS8 (UniProt O00217),0.02,0,0.03,0.018,-0.136,0.02,-0.006,-0.092,-0.014,-0.004
NUP205 (UniProt Q92621),0.009,0.018,0.002,0.075,0.151,0.059,0.084,-0.016,0.076,0.044
OPHN1 (UniProt O60890),-0.146,-0.029,–,0.218,-0.12,–,–,-0.018,0.049,-0.037
OGFR (UniProt Q9NZT2),-0.023,0.018,-0.022,0.035,0.057,0.075,0.002,0.01,-0.02,0.125
MLX (UniProt Q9UH92),0.035,-0.027,0.082,0,0.009,–,0.008,0.071,0.047,0.117
